PubChem BioAssay (EPA / NIEHS)
Calls of active or inactive are those of the source. Rule for the calls: active = hit-call score of the fitted dose curve at least 0.9, where 1 is the maximum; inactive = score below 0.9.

Legend:
[1] = read-out: Tissue plasminogen activator (tPA), PLAT (gene 5327); assay: BSK_BE3C_tPA: BioMAP Diversity Plus: BE3C Assay for Tissue plasminogen activator (tPA) Biomarker Activity (AID 2283041); conditions: primary human bronchial epithelial cells; actives raise or lower the signal
Outline: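 Gain- or loss-of-signal in tPA, measured by ELISA, derived by bidirectional fitting against DMSO. Cells: human primary bronchial epithelial; read at 24 h after chemical dosing.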

[2] = read-out: Interleukin-8 (IL8), CXCL8 (gene 3576); assay: BSK_CASM3C_IL8: BioMAP Diversity Plus: CASM3C Assay for Interleukin-8 (IL8) Biomarker Activity (AID 2283042); conditions: primary human coronary artery smooth muscle cells; actives raise or lower the signal;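 note: IL-8 protein level quantified by ELISA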
[3] = read-out: Human Leukocyte Antigen - DR isotype (HLADR), HLA-DRA (gene 3122); assay: BSK_CASM3C_HLADR: BioMAP Diversity Plus: CASM3C Assay for Human Leukocyte Antigen - DR isotype (HLADR) Biomarker Activity (AID 2283043); conditions: primary human coronary artery smooth muscle cells; actives raise or lower the signal;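 note: cell-surface HLA-DR protein level quantified by ELISA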
[4] = read-out: Macrophage colony-stimulating factor (MCSF), CSF1 (gene 1435); assay: BSK_CASM3C_MCSF: BioMAP Diversity Plus: CASM3C Assay for Macrophage colony-stimulating factor (MCSF) Biomarker Activity (AID 2283044); conditions: primary human coronary artery smooth muscle cells; actives raise or lower the signal;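 note: M-CSF protein amount quantified by ELISA after 24 h exposure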
[5] = read-out: Low-density lipoprotein receptor (LDLR), LDLR (gene 3949); assay: BSK_CASM3C_LDLR: BioMAP Diversity Plus: CASM3C Assay for Low-density lipoprotein receptor (LDLR) Biomarker Activity (AID 2283045); conditions: primary human coronary artery smooth muscle cells; actives raise or lower the signal;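 note: LDLR protein level on the cell surface quantified by ELISA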
[6] = read-out: Monocyte Chemoattractant Protein-1 (MCP1), CCL2 (gene 6347); assay: BSK_CASM3C_MCP1: BioMAP Diversity Plus: CASM3C Assay for Monocyte Chemoattractant Protein-1 (MCP1) Biomarker Activity (AID 2283046); conditions: primary human coronary artery smooth muscle cells; actives raise or lower the signal;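 note: MCP-1 level quantified by ELISA 24 h after dosing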
[7] = BSK_CASM3C_Proliferation: Cell Proliferation Assessment in the BioMAP Diversity Plus: CASM3C Assay (AID 2283047); conditions: primary human coronary artery smooth muscle cells;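 note: sulforhodamine B total protein stain as relative cell number at 560 nm; sub-confluent cells exposed 48 h before staining; fitted both ways against DMSO so gain or loss of cell number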
[8] = read-out: Monokine induced gamma interferon (MIG), CXCL9 (gene 4283); assay: BSK_CASM3C_MIG: BioMAP Diversity Plus: CASM3C Assay for Monokine induced gamma interferon (MIG) Biomarker Activity (AID 2283048); conditions: primary human coronary artery smooth muscle cells; actives raise or lower the signal;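 note: MIG protein level measured by ELISA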
[9] = read-out: serum amyloid A (SAA), SAA1 (gene 6288); assay: BSK_CASM3C_SAA: BioMAP Diversity Plus: CASM3C Assay for serum amyloid A (SAA) Biomarker Activity (AID 2283049); conditions: primary human coronary artery smooth muscle cells; actives raise or lower the signal;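 note: SAA protein level quantified by ELISA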
[10] = BSK_CASM3C_SRB: Viability Assessment in the BioMAP Diversity Plus: CASM3C Assay (AID 2283050); conditions: primary human coronary artery smooth muscle cells;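 note: total protein by SRB staining as cytotoxicity measure in parallel cultures; cells exposed to compound for 24 h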

Measured: AC50

O=S(=O)(c1ccc(Cl)cc1)c1ccc(Cl)cc1
inactive: [1] | [2] | [3] | [4] | [5] | [6] | [7] | [8] | [9] | [10]

O=C1C2(Cl)C3(Cl)C4(Cl)C(Cl)(Cl)C5(Cl)C3(Cl)C1(Cl)C5(Cl)C24Cl (stereo not drawn)
active: [1] 3 µM | [2] 35.6 µM | [3] 14.9 µM | [4] 26.6 µM | [5] 10.5 µM | [6] 31.3 µM | [7] 6.61 µM | [8] 34.2 µM | [9] 23.3 µM | [10] 24 µM

ClC1(Cl)C2(Cl)C3(Cl)C4(Cl)C(Cl)(Cl)C5(Cl)C3(Cl)C1(Cl)C5(Cl)C24Cl (stereo not drawn)
inactive: [1] | [2] | [3] | [4] | [6] | [7] | [8] | [9] | [10]
active: [5] 1.14 µM

O=[N+]([O-])c1ccc(O)c([N+](=O)[O-])c1
inactive: [1] | [2] | [3] | [4] | [5] | [6] | [7] | [8] | [9] | [10]

O=C(Nc1ccc2[nH]ccc2c1)c1cc2cc(F)ccc2n1Cc1cccc(F)c1
active: [1] 5.75 µM | [2] 23.6 µM | [3] 17.8 µM | [4] 33.7 µM | [5] 14.6 µM | [6] 31.6 µM | [7] 21.1 µM | [8] 31.2 µM | [9] 36.7 µM | [10] 28.1 µM

O=c1[nH]c(=O)[nH]c(=O)[nH]1
inactive: [1] | [2] | [3] | [4] | [5] | [6] | [7] | [8] | [9] | [10]

Oc1c(I)cc(I)cc1I
active: [1] 3.34 µM
inactive: [2] | [3] | [4] | [5] | [6] | [7] | [8] | [9] | [10]

CC(=O)C(Cl)C(=O)N(C)C (stereo not drawn)
active: [1] 20 µM | [3] 10.1 µM | [4] 16.3 µM | [7] 35.5 µM
inactive: [2] | [5] | [6] | [8] | [9] | [10]

CC(C)(c1ccccc1)c1ccc(O)c(C(C)(C)c2ccccc2)c1
active: [1] 14.7 µM | [2] 28.5 µM | [3] 25.8 µM | [4] 25.3 µM | [5] 28.2 µM | [7] 7.92 µM | [8] 29.4 µM | [9] 23.6 µM | [10] 26.8 µM

Oc1ccc(-c2ccccc2)cc1
active: [4] 32.5 µM | [5] 3.97 µM | [7] 6 µM | [10] 3.97 µM
inactive: [1] | [2] | [3] | [6] | [8] | [9]

CC(C)(C)c1cc(O)ccc1O
inactive: [1] | [2] | [5] | [6] | [8] | [9] | [10]
active: [3] 20 µM | [4] 20 µM | [7] 29.6 µM

C(=NC1CCCCC1)=NC1CCCCC1
inactive: [1] | [2]
active: [3] 20 µM | [4] 26.1 µM | [5] 34.5 µM | [6] 32.8 µM | [8] 33.5 µM | [9] 35.7 µM | [10] 20 µM

Nc1ncc([N+](=O)[O-])s1
inactive: [1] | [2] | [3] | [4] | [5] | [6] | [7] | [8] | [9] | [10]

CC(=O)OC(c1ccccc1)C(Cl)(Cl)Cl (stereo not drawn)
inactive: [1] | [2] | [3] | [4] | [5] | [6] | [7] | [8] | [9] | [10]

O=C(O)C(Cl)(Cl)Cl
inactive: [1] | [2] | [3] | [4] | [5] | [6] | [7] | [8] | [9] | [10]

CCN1CCC2(CC1)COc1cc3c(cc12)N(C(=O)c1ccc(-c2ccc(-c4nnc(C)o4)cc2C)cc1)CC3
active: [1] 18.7 µM | [2] 27.9 µM | [3] 15.3 µM | [4] 27.4 µM | [5] 34.2 µM | [6] 28.5 µM | [7] 18.7 µM | [8] 36 µM | [9] 32.5 µM | [10] 24.4 µM

BrCCBr
active: [7] 0.197 µM
inactive: [1] | [2] | [3] | [4] | [5] | [6] | [8] | [9] | [10]

ClC(Cl)=C(Cl)C(Cl)=C(Cl)Cl
active: [7] 1.52 µM
inactive: [1] | [2] | [3] | [4] | [5] | [6] | [8] | [9] | [10]

COP(=S)(OC)Oc1ccc(Sc2ccc(OP(=S)(OC)OC)cc2)cc1
active: [1] 10 µM
inactive: [2] | [3] | [4] | [5] | [6] | [7] | [8] | [9] | [10]

COC(=O)Cc1ccccc1
inactive: [1] | [2] | [3] | [4] | [5] | [6] | [7] | [8] | [9] | [10]

CC12CC1(C)C(=O)N(c1cc(Cl)cc(Cl)c1)C2=O (stereo not drawn)
inactive: [1] | [2] | [3] | [4] | [5] | [6] | [7] | [8] | [9] | [10]

CN(C)N=O
inactive: [1] | [2] | [3] | [4] | [5] | [6] | [7] | [8] | [9] | [10]

COc1cc(OC)nc(NC(=O)NS(=O)(=O)c2ncccc2C(=O)N(C)C)n1
inactive: [1] | [2] | [3] | [4] | [5] | [6] | [7] | [8] | [9] | [10]

CCCCCCCCc1ccc(O)cc1
active: [1] 25 µM | [2] 30.1 µM | [3] 20.1 µM | [4] 31.9 µM | [5] 20.1 µM | [6] 27.8 µM | [7] 31.5 µM | [8] 31.2 µM | [9] 36.1 µM | [10] 30.9 µM

Oc1cccc2cccnc12
inactive: [2] | [4] | [5] | [6] | [8] | [9] | [10]
active: [1] 2.07 µM | [3] 3.97 µM | [7] 5.5 µM

CCOC(=O)/C=C(C)/C=C/C[C@@H](C)CCCC(C)C
inactive: [2]
active: [1] 9.78 µM | [3] 18.5 µM | [4] 26.6 µM | [5] 27.2 µM | [6] 31.9 µM | [7] 29 µM | [8] 30 µM | [9] 33.1 µM | [10] 31 µM

CC(C)(OO)c1ccccc1
inactive: [1] | [2] | [3] | [4] | [5] | [6] | [8] | [9] | [10]
active: [7] 22.5 µM

COP(=S)(OC)Oc1ccc(S(=O)(=O)N(C)C)cc1
inactive: [1] | [2] | [3] | [4] | [5] | [6] | [7] | [8] | [9] | [10]

C=C(C)C(=O)[O][Sn]([CH2]CCC)([CH2]CCC)[CH2]CCC
active: [1] 0.148 µM | [2] 0.359 µM | [3] 0.148 µM | [4] 0.326 µM | [5] 0.148 µM | [6] 0.292 µM | [7] 0.148 µM | [8] 1.03 µM | [9] 0.366 µM | [10] 0.148 µM

NC(=S)Nc1ccccc1
inactive: [1] | [2] | [3] | [4] | [5] | [6] | [7] | [8] | [9] | [10]

Nc1cccc2ccccc12
active: [5] 12.6 µM
inactive: [1] | [2] | [3] | [4] | [6] | [7] | [8] | [9] | [10]

O=C(O)C(F)(F)C(F)(F)C(F)(F)C(F)(F)C(F)(F)C(F)(F)F
inactive: [1] | [2] | [3] | [4] | [5] | [6] | [7] | [8] | [9] | [10]

CCCCC(CC)CO[N+](=O)[O-] (stereo not drawn)
active: [3] 28.2 µM | [4] 29.6 µM | [6] 20 µM | [10] 33.6 µM
inactive: [1] | [2] | [5] | [7] | [8] | [9]

NC(=O)O
inactive: [1] | [2] | [3] | [4] | [5] | [6] | [7] | [8] | [9] | [10]
